# hNpr1 antagonist: antagonists of human natriuretic peptide receptor Npr1. P16066. HEK293 hNpr1 GloSensor cGMP, ANP-stimulated luminescence. Potency, µM (highest dose often 46.3 µM), without a hit: top-dose activity change, negative = inhibition, most hits filed as inhibitors. 76,000 tested, 1.6% active. AID 1347048; calls by dose curve; also: % is scaled to controls: 0 for no effect and ±100 for the full control effect; nearly all actives have a fitted effect of over 60% in size
# Target sequence (P16066 whole entry, looked up): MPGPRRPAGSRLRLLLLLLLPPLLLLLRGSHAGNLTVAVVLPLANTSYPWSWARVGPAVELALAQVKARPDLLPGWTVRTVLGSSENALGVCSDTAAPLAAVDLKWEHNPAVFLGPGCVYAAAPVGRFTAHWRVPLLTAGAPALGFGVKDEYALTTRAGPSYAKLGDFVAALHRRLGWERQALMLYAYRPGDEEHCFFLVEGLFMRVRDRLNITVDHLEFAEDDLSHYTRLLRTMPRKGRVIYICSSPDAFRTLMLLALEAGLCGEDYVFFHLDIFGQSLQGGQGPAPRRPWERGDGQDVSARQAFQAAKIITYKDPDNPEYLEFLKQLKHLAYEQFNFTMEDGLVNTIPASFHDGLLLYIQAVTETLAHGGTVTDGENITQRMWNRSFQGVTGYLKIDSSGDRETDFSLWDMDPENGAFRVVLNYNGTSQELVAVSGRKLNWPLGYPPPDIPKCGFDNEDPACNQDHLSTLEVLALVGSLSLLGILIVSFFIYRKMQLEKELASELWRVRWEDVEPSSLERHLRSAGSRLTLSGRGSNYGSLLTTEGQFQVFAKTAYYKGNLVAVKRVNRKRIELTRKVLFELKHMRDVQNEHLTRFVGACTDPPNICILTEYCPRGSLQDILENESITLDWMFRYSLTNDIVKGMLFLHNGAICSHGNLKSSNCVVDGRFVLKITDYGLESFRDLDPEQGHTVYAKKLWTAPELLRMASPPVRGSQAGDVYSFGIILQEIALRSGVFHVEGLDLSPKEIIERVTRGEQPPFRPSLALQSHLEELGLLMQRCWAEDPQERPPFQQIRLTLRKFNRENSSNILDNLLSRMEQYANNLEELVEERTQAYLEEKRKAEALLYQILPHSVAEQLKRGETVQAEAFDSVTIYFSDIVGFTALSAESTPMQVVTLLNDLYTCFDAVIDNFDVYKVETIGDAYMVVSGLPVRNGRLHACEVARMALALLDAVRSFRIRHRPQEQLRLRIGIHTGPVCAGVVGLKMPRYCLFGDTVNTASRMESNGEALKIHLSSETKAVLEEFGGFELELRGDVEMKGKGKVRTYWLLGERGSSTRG
#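 HEK293 cells stably expressing human Npr1 and cGMP GloSensor pGS-40F, loaded 2 h with 2% GloSensor reagent, given compound 30 min at room temperature. Luminescence read before and 20 min after 0.1 nM hNppA.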
# NIH3T3 tox: kills NIH 3T3 cells. NIH 3T3 viability, CellTiter-Glo ATP luminescence, 48-72 h. Potency, µM (titrated, usually from 96.7 µM), for inactives: at the top dose activity change, negative = cytotoxicity, actives largely listed as inhibitors. 94,000 tested, 4.3% active. AID 1345082; also: % is scaled to controls: 0 for no effect and ±100 for the full control effect; nearly all actives have a fitted effect of over 55% in size
#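 Viability of NIH 3T3 cells after 48 or 72 hr compound treatment at 37 °C was assessed by CellTiter-Glo, with luminescence imaged following a 10 min room-temperature step.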
# HEK cytotox: kills HEK 293 cells; HEK 293 viability, ATP luminescence (CellTiter-Glo), 48-72 h; Potency, µM (series often up to 115 µM), for inactives: top-dose activity change, negative = cytotoxicity, most hits filed as inhibitors; 94,000 tested, 6.6% active; also: % is scaled to controls: 0 for no effect and ±100 for the full control effect; nearly all actives have a fitted effect of over 60% in size
#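 250 HEK 293 cells/well; compound by pintool; incubated 48 or 72 hr at 37 degree Celsius; CellTiter-Glo added, 10 min RT, luminescence imaged.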
# Luciferase inh: Photinus pyralis luciferase inhibition; purified P. pyralis luciferase, luminescence, biochemical; AID 1347043; P08659; Potency, µM (series often up to 115 µM), usual class: inhibitors; 76,000 tested, 2.5% active; also: % is scaled to controls: 0 for no effect and ±100 for the full control effect; nearly all actives have a fitted effect of over 65% in size
#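 Luminescence read by CCD imaging after purified firefly luciferase (10nM final) was added to substrate buffer holding 10uM D-luciferin and 10uM ATP, pH 7.5, pre-dosed with compound.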
# Npr1 antag conf: hNpr1 antagonism, confirmation assay; shares compounds with hNpr1 antagonist; 1,400 tested, 76% active; Potency, µM (series often up to 57.6 µM), for the others: at the highest dose activity change, negative = inhibition, hits mostly inhibitors; HEK293 hNpr1 cGMP GloSensor luminescence, ANP-stimulated; calls by dose curve; also: nearly all actives have a fitted effect of over 70% in size
# NPR2 antag: antagonizes human Npr2, subtype selectivity check. AID 1347046. 1,400 tested, 67% active. shares compounds with hNpr1 antagonist. Potency, µM (series often up to 57.6 µM), without a hit: top-dose activity change, negative = inhibition, most hits filed as inhibitors. HEK293 hNpr2 GloSensor cGMP luminescence, CNP-stimulated; calls by dose curve; also: nearly all actives have a fitted effect of over 70% in size
# FLuc inh counter: counter-screen for Npr1 antagonists: firefly luciferase inhibitors; shares compounds with hNpr1 antagonist; purified FLuc enzyme, luminescence, Km substrate; Potency, µM (titrated, usually from 57.6 µM), for the others: top-dose activity change, negative = inhibition, hits mostly inhibitors; 1,400 tested, 0.7% active; AID 1347047; also: series mostly up to about 58 µM; 0% is about no effect
# GloSensor ctrl: reduces cGMP signal in GloSensor control cells. shares compounds with hNpr1 antagonist. HEK293 GloSensor cGMP, SNP-stimulated, luminescence. Potency, µM (series often up to 57.6 µM), for the others: top-dose activity change, negative = inhibition, hits mostly inhibitors. 1,400 tested, 69% active. AID 1347051; calls by dose curve; also: % is scaled to controls: 0 for no effect and ±100 for the full control effect; nearly all actives have a fitted effect of over 70% in size
# * marks the source's active call; other numbers are inactive results; i = inactive; u = inconclusive; x = no result given; [ ] = dose if it differs, or a comment. In the library only some 11% were active in any assay of this set; here they are far more common. Unless noted, calls follow the shape of the dose curve; as a rule, active = well fitted curve in the direction sought with a large enough effect; inconclusive = small, poorly fitted or top-dose-only effect, or another doubt; inactive = no such curve, though single readings can be large; an effect the other way counts as inactive or inconclusive. Potency is read from the fitted curve at half-maximal effect.
SMILES,hNpr1 antagonist,NIH3T3 tox,HEK cytotox,Luciferase inh,Npr1 antag conf,NPR2 antag,FLuc inh counter,GloSensor ctrl
O=C(NCc1cc(F)ccc1F)C1Cn2cccc2C(=O)N1Cc1ccccc1 (stereo not given),0%,-17%,-12%,i,x,x,x,x
COc1cccc(OC)c1-c1c(-c2ccccc2)ncn1CCCSC,-23%,u,u,i,x,x,x,x
O=C(Nc1ccccc1)c1cnc2c(c1)N(C(=O)Cc1ccc(O)cc1)CCC2,28µM*,-17%[138 µM],u,i,35µM*,35µM*,-3%[86.2 µM],35µM*
Cn1cc(-c2cnc3[nH]cc(CC(=O)Nc4ccc(C(F)(F)F)cc4)c3c2)cn1,u,u,u,i,u,u,-1%[86.2 µM],u
CC(C)S(=O)(=O)N1CC(Oc2ccc(-c3noc(-c4cccnc4)n3)cc2)C1,1.4µM*,-24%,u,i,22µM*,u,-14%,22µM*
CC(=O)N[C@@H]1C=C(C(=O)NCCC(N)=O)C[C@@H](O)[C@@H]1O,6%[70.6 µM],-8%[174 µM],-12%[230 µM],i,x,x,x,x
COC(=O)[C@@H]1Cc2ncn(Cc3ccc(Cl)cc3)c2CN1C(=O)c1ccc(C(F)(F)F)cc1,-25%,u,u,i,u,-8%,0%,u
O=C1CCN(S(=O)(=O)c2ccccc2)CCCN(C(=O)CCc2nc3ccccc3[nH]2)CCN1,0%,-17%,-11%,i,x,x,x,x
COc1ccccc1OCc1cc(C(=O)N2CCC(NC(C)=O)CC2)n[nH]1,0%,-1%,-12%,i,x,x,x,x
C=CCOC(=O)C1=C(C)N=C2SC=C(CC(=O)N3CCCC3)N2C1c1ccccc1Cl (stereo not given),13µM*,-13%,u,i,24µM*,24µM*,-2%,u
CCc1cnc(C)nc1N1CCOC(c2ccc(Cl)cc2)C1 (stereo not given),10µM*,u,11µM*,i,14µM*,15µM*,0%,12µM*
CC1=NS(=O)(=O)N(C)C=C1C(=O)OCc1nc(-c2ccc(Br)cc2)no1,10µM*,u,u,i,11µM*,14µM*,-12%,11µM*
COc1ccc(CN2C=C(C(=O)OCc3noc(-c4cccc(OC)c4)n3)C(C)=NS2(=O)=O)cc1,u,u,u,i,u,-30%,0%,u
CC(=O)Nc1ccc(S(=O)(=O)N[C@H]2CO[C@H]3[C@@H]2OC[C@@H]3Nc2nccc(-c3ccco3)n2)cc1,13µM*,u,25µM*,i,24µM*,24µM*,0%,27µM*
CN(C)c1ccc(CN[C@H]2CO[C@H]3[C@@H]2OC[C@H]3OC(=O)Nc2ccc(Oc3ccccc3)cc2)cc1,u,u,u,i,u,u,-13%,22µM*
O=[S+]([O-])(NC1CCN(c2ccc3nnc(-c4ccccc4)n3n2)C1)c1cccs1 (stereo not given),x,-14%,u,x,x,x,x,x
COc1ccc(-c2cnc3[nH]cc(CC(=O)Nc4cccnc4)c3c2)cc1,u,u,71µM*,i,u,-29%[86.2 µM],u,-23%[86.2 µM]
O[C@@H]1CO[C@H]2[C@@H]1OC[C@@H]2n1cc(-c2ccccc2)nn1,-9%[70.6 µM],-10%[230 µM],u,i,x,x,x,x
CCCCOc1ccc(C(=O)N2CCC[C@H]2c2nc(-c3ccc(OC)cc3)no2)cc1,u,u,25µM*,i,u,-26%,-16%,u
OC1CCOC2(CCN(Cc3ccccc3OC(F)(F)F)CC2)C1 (stereo not given),-3%,2%,-1%,i,x,x,x,x
COc1ccc(-c2noc(CC3CCN(C(=O)COc4cccc(C)c4)CC3)n2)cc1,16µM*,u,u,i,22µM*,24µM*,5%,24µM*
Cc1ccc(S(=O)(=O)N[C@H]2C[C@@H](c3nc(-c4ccccc4)no3)N(C)C2)cc1,1%[70.6 µM],-28%[174 µM],u,u,x,x,x,x
CCN1C(=O)Cc2ccccc2C1C(=O)NCc1ccccc1C (stereo not given),-11%,3%,-8%,i,x,x,x,x
Cc1cccc2c1nc1n2[C@@H](CNCc2ccccc2)COC1,20µM*,u,u,i,31µM*,31µM*,3%[86.2 µM],22µM*
COC(=O)CNC(=O)c1nc2cccnc2n(C2CC2)c1=O,x,-10%[138 µM],1%[172 µM],x,x,x,x,x
SMILES,hNpr1 antagonist,NIH3T3 tox,HEK cytotox,Luciferase inh,Npr1 antag conf,NPR2 antag,FLuc inh counter,GloSensor ctrl
CCN(CC)C(=O)N1CC(Oc2ccc(-c3noc(COC)n3)cc2)C1,10µM*,u,u,i,9.7µM*,8.6µM*,3%,6.9µM*
COc1ccccc1CC(=O)N1CCCc2ncc(C(=O)Nc3cccc(F)c3)cc21,32µM*,89µM*,63µM*,i,35µM*,35µM*,-15%[86.2 µM],35µM*
COc1ccc(CN2C(=O)[C@@H]3C[C@@H](CN3Cc3cccs3)Oc3ccccc32)cc1,u,u,79µM*,i,u,u,-20%[86.2 µM],0%[86.2 µM]
O=C(c1ccc(Cl)nc1)N1CCN(C(=O)c2cccc(-c3ccccn3)c2)CC1,x,-28%,-10%,x,x,x,x,x
COc1ccc(C(=O)N2CCC3(CC2)N=C(c2ccc(Br)cc2)NO3)cc1,10µM*,-23%,u,i,12µM*,14µM*,1%,9.7µM*
COc1ccc(CN2C=C(C(=O)OCc3noc(-c4ccc(C)cc4)n3)C(C)=NS2(=O)=O)cc1,10µM*,u,-27%,i,15µM*,14µM*,0%,12µM*
Cc1nn2c(c1-c1ccccc1OCc1ccccc1)N(C(=O)COc1ccccc1)CCC2,u,11µM*,40µM*,i,17µM*,12µM*,-1%,-21%
O=C(c1ccncc1)N1CC2CCC(C1)N2Cc1ccc(-c2cccs2)cc1,x,u,u,x,4.3µM*,5.4µM*,5%,4.3µM*

# High-throughput results as filed in PubChem.
